SMILES strings stand for the structures. Where “and” joins values, the source holds several entries; their conditions need not be identical. Equal values may be shown once. In all, about 280,000 compounds went through this assay and about 1,100 (0.39%) were called active. Another 7% or so got no clear call; they are omitted. The entries come from a sample that favours actives as a whole. A number with no mark means an inactive call. Calls come from the whole dose curve; as a rule, active = well fitted inhibition curve with a large enough effect; inconclusive = small, poorly fitted or top-dose-only effect, or effect the other way; inactive = flat fitted curve, though single readings scatter.
% is set by controls: 0 for no effect and ±100 for the full control effect; potency is the fitted concentration of half-maximal effect.

In the assay the target is Microtubule-associated protein tau (Homo sapiens) (UniProt P10636). The assay can be described thus: qHTS for Inhibitors of Tau Fibril Formation, Fluorescence Polarization. Note: nearly all actives have a fitted effect of over 55% in size. The following applies: K18 P301L tau heparin fibrillization, Alexa594 FP, 6 h; series mostly up to 57.7 µM; activity, negative = inhibition: at the top concentration. The gist of the method: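 Recombinant K18 P301L […], labeled with Alexa 594 at 0.24 uM over 15 uM unlabeled; heparin inducer 20 uM final; 37 C, 6 hr; FP endpoint.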
Sequence of Microtubule-associated protein tau (Homo sapiens) (P10636 561-689 P618L limits assumed): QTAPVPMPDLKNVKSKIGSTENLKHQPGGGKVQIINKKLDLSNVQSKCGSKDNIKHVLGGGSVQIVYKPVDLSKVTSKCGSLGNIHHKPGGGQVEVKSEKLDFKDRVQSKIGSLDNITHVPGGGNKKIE
`COc1ccc(OC)c(NC(=O)CSc2nc3ccccc3nc2N2CCCCC2)c1`: the “activity, negative = inhibition” value is -3.04%.
The same measure, in the same setting: with `CC(=O)c1ccc(N2CCN(C(=O)c3ccc4nc[nH]c4c3)CC2)cc1` the figure was 8.33%; with `COc1ccc(-n2c(=O)c3c(c4cc(OC)ccc4n3C)n(Cc3cccc(C)c3)c2=O)cc1`, -0.719%.
The same measure, in the same setting: with `Cc1ccc2sc(N(Cc3cccnc3)C(=O)C3COc4ccccc4O3)nc2c1C` (stereo unspecified) the figure was -11.1%.
Same read-out and setting: the figure for `Cc1cc(NC(=O)Nc2ccccc2)n(-c2ccccc2)n1` is 0.333%.
For the compound `CCOC(=O)c1cnc2[nH]c3ccccc3n2c1=O`, the “activity, negative = inhibition” value was 2.71%.
Same read-out and setting: the figure for `Cc1c(C(=O)NCc2ccccc2Br)oc2ccc3c(c12)C(=O)CC(C)(C)O3` is -3.31%.
Still for that read-out and setting: with `CSc1nc(-c2ccccc2)nc(C(Cl)Cl)n1` the figure was -5.56%; with `Cc1ccccc1CN1CCC(CNC(=O)c2cc3ccc4cccnc4c3[nH]2)CC1`, -3.29%.
On the same count and under the same terms, with `CCOc1ccccc1NC(=O)Cn1c(=O)n(Cc2ccco2)c(=O)c2sc3ccccc3c21` the figure was -2.71%; with `O=C(Nc1ccccc1)Nc1ccccc1C(=O)NCc1ccco1`, 1.95%; with `Cc1nn(C)c2c1c(C(F)(F)F)cc(=O)n2C(C)C(=O)NCc1ccc(Cl)cc1` (stereo unspecified), 8.26%.
`COc1cccc(NC(=O)NCc2ccc(F)cc2)c1`: the “activity, negative = inhibition” value is 2.67%.
Still for that read-out and setting: the figure for `Cc1cc(C)c2sc(NC(=O)c3ccc(S(=O)(=O)N4CCCC4)cc3)nc2c1` is -16.1%; for `CCN(CC(=O)NCCc1ccccc1)S(=O)(=O)c1ccc(C)cc1` it is 0.415%.
`O=C1C(Cl)=C(N2CCOCC2)C(=O)N1c1ccccc1`: the Potency was 28.2 µM (active).
`COc1cccc(Nc2nc3ccccc3c3nncn23)c1`: the “activity, negative = inhibition” value is -14.4%.
For the compound `Fc1ccc(Nc2nc(SCc3ccccc3Cl)nc3ccccc23)cc1`, the Potency is 6.31 µM (active).
`CSc1ccc(S(=O)(=O)NC2CCCCC2)cc1`: the “activity, negative = inhibition” value was -22.1%.
On the same count and under the same terms, the figure for `COc1ccc(-c2noc(-c3ccc(N4CCN(c5ccccc5)CC4)c([N+](=O)[O-])c3)n2)cc1OC` is -7.68%.
Regarding `Cc1ccc(-c2nnc(-c3ccc(NC(=O)c4cccs4)cc3)o2)cc1`, the “activity, negative = inhibition” value is -15.2%.
Still for that read-out and setting: the figure for `O=C1CCCC2=C1C(c1ccccc1)n1c(s/c(=C/c3cccc(F)c3)c1=O)=N2` (stereo unspecified) is 3.54%.
Regarding `N#C/C(=C\C1=C(N2CCOCC2)C(=C\c2ccccc2)/CC1)C(=O)Nc1ccccc1F`, the Potency is 25.1 µM (active).
Consider `Cc1ccc(CNS(=O)(=O)c2ccc(C(=O)N(C)C)s2)cc1`, for which the “activity, negative = inhibition” value was 7.1%.
With `Cc1ccc(Cl)cc1N1CCN(C(=O)CN2C(=O)COc3ccc(S(=O)(=O)N4CCOCC4)cc32)CC1`, the “activity, negative = inhibition” value is -0.519%.
Still for that read-out and setting: the figure for `COc1ccc(N2C(=O)CSC23C(=O)N(Cc2cccc(F)c2)c2ccccc23)cc1Cl` (stereo unspecified) is -10.2%; for `CCCC(=O)Nc1cc(C(=O)NCc2ccc(OC)cc2)ccc1S(=O)(=O)c1ccc(Cl)cc1` it is -4.05%; for `CCOC(=O)c1ccc(NC(=O)CSc2nc3c([nH]c4ccccc43)c(=O)n2C)cc1` it is 6.83%.
As to `CSc1ncc(Cl)c(C(=O)Nc2ccc(S(=O)(=O)N3CCCC(C)C3)cc2)n1` (stereo unspecified), the “activity, negative = inhibition” value was -18%.
The same measure, in the same setting: with `Cc1cccc(CC(=O)N2CC(=O)Nc3ccc(F)cc3C2c2ccccc2)c1` (stereo unspecified) the figure was 3.28%.
Consider `CC(C)c1ccc2oc(-c3cc(NC(=O)c4cccs4)ccc3Cl)nc2c1`, for which the Potency was 12.6 µM (active).
On to `COc1ccc(-c2csc(NC3OC(=O)c4ccccc43)n2)cc1` (stereo unspecified), for which the “activity, negative = inhibition” value is -9.14%.
As for `CCN(CC)S(=O)(=O)c1ccc2[nH]cc(C(=O)NCCc3ccccc3)c(=O)c2c1`, the Potency is 12.6 µM (active) and 14.1 µM (active).
Consider `COc1ccc2c(c1OC)C(=O)OC2Nc1nc(-c2ccccc2)cs1` (stereo unspecified), for which the Potency was 31.6 µM (active).
On to `COc1ccc(CCNC(=O)c2ccc(-n3c(C)cc4c3CCCC4)cc2)cc1OC`, for which the “activity, negative = inhibition” value is -18.1%.
On the same count and under the same terms, the figure for `Cc1ccc(NC(=O)Nc2cccc(C(F)(F)F)c2)nc1` is 1.19%.
Still for that read-out and setting: with `CCOC(=O)C1=C(C)N=c2s/c(=C\C(=O)OC)c(=O)n2C1c1ccc(OC)cc1` (stereo unspecified) the figure was -6.96%.
On the same count and under the same terms, the figure for `O=S(=O)(c1ccccc1)c1nc(-c2ccc(Cl)cc2Cl)oc1N1CCCCC1` is -1.05%; for `COc1ccccc1-c1nnc(SCC(N)=O)o1` it is 1.99%.
For the compound `CC(=O)Oc1c2c(c3c(c1CC=C(C)C)O[C@@]14C(=CC5CC1C(C)(C)OC4(C/C=C(\C)C(=O)O)C5=O)C3=O)OC(C)(CCC=C(C)C)C=C2` (stereo partly specified), the Potency is 35.5 µM (active).
For the compound `Nc1ccc2nc3c(=O)[nH]c(=S)[nH]c3nc2c1`, the Potency is 2.24 µM (active).
Consider `COc1ccc(N(CC(=O)NCCc2ccc(Cl)cc2)S(=O)(=O)c2c(C)nn(C)c2C)cc1`, for which the “activity, negative = inhibition” value was 3.88%.
As to `CN(C)N=Nc1ccc2nc[nH]c2c1`, the Potency was 8.91 µM (active).
As to `Cn1ccc(NC(=O)Nc2ccc(Cl)cc2)n1`, the “activity, negative = inhibition” value was 3.56%.
For the compound `CC(=O)c1cccc(S(=O)(=O)N2CCC(n3nnc4cc(F)ccc43)CC2)c1`, the “activity, negative = inhibition” value is -5.37%.
On the same count and under the same terms, with `COc1ccc(C)cc1NC(=O)COCc1cc(-c2cccs2)on1` the figure was -3.41%.
With `O=C(OCc1cc(=O)n2nc(C3CC3)sc2n1)c1ccccc1Cl`, the “activity, negative = inhibition” value was 2.73%.
Still for that read-out and setting: with `Cc1ccc(NC(=O)C2CCN(S(=O)(=O)c3cc(-c4noc(C)n4)ccc3C)CC2)c(C)c1` the figure was -4.96%; with `c1ccc(-n2nnnc2N2CCOCC2)cc1`, -2.66%; with `COc1ccc2c(c1OC)C(=O)OC2c1c(O)nc(SC)n(-c2ccccc2)c1=O` (stereo unspecified), -8.67%.
The same measure, in the same setting: the figure for `CCC(C)(C)NC(=O)C1c2ccccc2Oc2ccccc21` is -3.37%; for `COc1ccc(C2CC(c3ccccc3)=NN2C(=O)CSc2nccc(=O)[nH]2)cc1` (stereo unspecified) it is 3.39%.
Same read-out and setting: with `Cc1cc(C)cc(NS(=O)(=O)c2ccc3[nH]cc(C(=O)N4CCCCC4)c(=O)c3c2)c1` the figure was -10.1%.
`Cc1ccc(C)c(N2CCN(c3ccc4cc(S(=O)(=O)N5CCC(C)CC5)ccc4n3)CC2)c1`: the “activity, negative = inhibition” value was -6.87%.
As to `O=C(CSc1nnnn1-c1ccc(O)cc1)N1N=C(c2ccc3ccccc3c2)CC1c1ccccc1` (stereo unspecified), the Potency is 25.1 µM (active).
As for `Cc1nnc(N2CCC(C(=O)Nc3ccc(F)cc3)CC2)c2nn(-c3ccc(Cl)cc3)c(C)c12`, the “activity, negative = inhibition” value is -13.4%.
On the same count and under the same terms, the figure for `CC1CCCCN1CC(=O)N1CCCc2c1c(=O)oc1ccc(OCc3ccccc3)cc21` (stereo unspecified) is -4.88%; for `Cc1cc(NC(=O)Nc2ccc(Cl)cc2)n(-c2ccccc2)n1` it is -1.98%.
Turning to `COc1ccc(/C=C2\SC(=S)N(CC(=O)NNC(=O)c3ccncc3)C2=O)cc1`, the Potency result is “inactive”.
As to `CC(=O)Nc1ccc2nc(SCCOc3cc(C)cc(C)c3)sc2c1`, the Potency was 12.6 µM (active).
As for `NS(=O)(=O)c1ccc(CCNC(=O)Nc2ccc(Cl)cc2)cc1`, the “activity, negative = inhibition” value was -2.66%.
Consider `O=C1OC(NC(=O)c2ccccc2)C(N2CCOCC2)=C1Cl` (stereo unspecified), for which the “activity, negative = inhibition” value is 2.21%.
On the same count and under the same terms, with `CCOc1ccc(-c2nonc2NC(=O)c2oc3ccc(CC)cc3c2C)cc1` the figure was -19.5%; with `COC(=O)c1c(NC(=O)C(C)Oc2ccc(Cl)c(C)c2)sc(C)c1C` (stereo unspecified), -9.25%.
Consider `COc1ccccc1CNC(=O)CCn1c(=O)c2ccccc2n(CC(=O)Nc2ccc(Br)cc2F)c1=O`, for which the “activity, negative = inhibition” value was 1.54%.
Still for that read-out and setting: the figure for `CCc1ccc(NC(=O)CN2CCSc3ccc(S(=O)(=O)N4CCCC4)cc32)cc1` is 13.3%.
The same measure, in the same setting: the figure for `O=C(Nc1ccc(-c2nc3cc(NC(=O)c4ccccc4Cl)ccc3o2)cc1)c1ccccc1Cl` is -11.4%.
Same read-out and setting: the figure for `COC(=O)c1ccccc1NC(=O)c1ccc2c(=O)n3c(nc2c1)CCCCC3` is 1.03%.
For the compound `Cc1ccc(-c2nn(-c3ccccc3)cc2/C=C/C(=O)Nc2cccc(S(N)(=O)=O)c2)cc1`, the Potency was 14.1 µM (active).
For the compound `CCC(C)NC(=O)C1c2ccccc2Oc2ccccc21` (stereo unspecified), the “activity, negative = inhibition” value is 2.28%.
Still for that read-out and setting: with `COc1ccc(N2CCN(C(=O)C3CCCN(C(=O)c4cc5sccc5n4C)C3)CC2)cc1` (stereo unspecified) the figure was 0.211%; with `Cc1cccc(NC(=O)c2cccc(C(F)(F)F)c2)c1`, -3.83%; with `CC(NC(=O)c1cc(Sc2ccc(F)cc2F)nc2ccccc12)c1ccccc1` (stereo unspecified), 2.21%.
In the case of `CC(=O)c1cccc(NC(=O)c2nc(-c3ccccc3)n(-c3cccc(C)c3)n2)c1`, the “activity, negative = inhibition” value was -7.49%.
Same read-out and setting: the figure for `O=C(Cn1c(-c2cccs2)cc2ccccc21)NCCc1ccc(Cl)cc1` is -7.69%; for `Cc1ccc2cccc(NC(=O)c3ccc(OC(C)C)cc3)c2n1` it is -0.836%; for `CCN(CC)c1ccc2c(Nc3ccccc3)c(C=O)c(=O)oc2c1` it is 2.78%.
On the same count and under the same terms, with `COc1ccc(N2CCN(c3nc(-c4ccccc4F)nc4ccccc34)CC2)cc1` the figure was 8.29%.
`CC/C(O)=N\S(=O)(=O)c1ccc(N=NN(C)C)cc1`: the “activity, negative = inhibition” value is 1.65%.
As to `O=C1C(c2ccccn2)=[N+]([O-])c2ccccc21`, the Potency was 7.94 µM (active).
As for `CC1=C/C(=N\S(=O)(=O)c2ccccc2)C(C(C)C)=CC1=O`, the “activity, negative = inhibition” value is -2.92%.

Source of the values: PubChem BioAssay AID1468 (National Center for Advancing Translational Sciences (NCATS), 2008).
